High-throughput results as filed in PubChem BioAssay.
Shown are actives, neighbours in structure and some others; about 7.8% of the full set was active somewhere.
HCMV inh: blocks human cytomegalovirus replication | HFF cells, HCMV-luciferase reporter, 72 h; stronger effect = lower value | activity change, negative = inhibition, % at 57.5 µM | 4.5% of 410,000 active; in the data active = activity change below about -60%; inconclusive = no clear call, values can overlap the other calls; inactive = above about -39%
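Inhibition of viral replication was scored as loss of reporter luminescence in HFFs infected with HCMV-luciferase (MOI 1 PFU/cell) for 72 h; compounds tested at 2 doses, normalized to buffer and Salinomycin controls.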
Marburg entry inh: blocks Marburg virus binding to or entry into cells; Potency, µM (doses to about 37.8 µM), usual class: inhibitors; Marburg virus pseudotyped entry inhibition, cell reporter; 1.8% of 300,000 active; calls by dose curve; tested in HEK293 cells
LASV entry inh: inhibitors of Lassa virus binding or cell entry; Lassa virus pseudotype entry inhibition, cell reporter; Potency, µM (doses to about 37.9 µM), hits mostly inhibitors; 1.2% of 300,000 active; calls by dose curve; tested in HEK293 cells; note: nearly all actives have a fitted effect of over 50% in size
VACV mCherry inh: vaccinia inhibition (mCherry reporter) | AID 720579 | 0.63% of 310,000 active | Potency, µM (highest dose often 36.5 µM), actives largely listed as inhibitors | Vaccinia virus mCherry reporter infection, fluorescence; calls by dose curve; tested in A549 cells; note: nearly all actives have a fitted effect of over 35% in size
HCV inh: inhibitors of hepatitis C virus infection. Huh7.5.1 HCVcc-Cre infection, luciferase reporter, 44 h. Potency, µM (series often up to 41.8 µM), most hits filed as inhibitors. 3.4% of 340,000 active; active = well fitted inhibition curve with a large enough effect; inconclusive = small, poorly fitted or top-dose-only effect, or another doubt; inactive = no such curve, though single readings can be large or run the other way
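After 44 h co-culture of compound, cells and HCVcc-Cre (~0.5 moi), substrate is added for 15 min at room temperature and luciferase measured over 15 sec. Cells were seeded at 1,000/well and pre-cultured 4 h.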
Vaccinia Venus: vaccinia inhibition (Venus reporter). Vaccinia virus Venus reporter expression, fluorescence. 0.46% of 330,000 active. AID 720580. Potency, µM (highest dose often 36.5 µM), actives largely listed as inhibitors; calls by dose curve; tested in A549 cells; note: nearly all actives have a fitted effect of over 30% in size
Of the large screens only hits and unclear results are named; the others gave an inactive call.

COc1cnc(-c2ccccn2)nc1Sc1cccc(Cl)c1	HCMV inh -64, Marburg entry inh inconclusive, LASV entry inh inconclusive, HCV inh 7.1µM (no result: VACV mCherry inh, Vaccinia Venus)
CN(C)C(=O)Cn1c(SCC(=O)NCc2ccc3c(c2)OCO3)nc2ccccc21	none (no result: VACV mCherry inh)
Cc1cc([N+](=O)[O-])ccc1NCc1ccc2ccccc2c1	HCV inh 11µM
CCn1c2ccccc2c2cc(C3C(C#N)=C(N)Oc4n[nH]c(COC)c43)ccc21 (stereo not drawn)	Marburg entry inh 5.2µM, LASV entry inh inconclusive, HCV inh inconclusive
COC(=O)c1c(NC(=O)COc2cc(C)c(Cl)c(C)c2)sc2c1CCCC2	none (no result: Marburg entry inh, HCV inh)
COc1ccccc1Nc1c2c(nc3ccc(NC(=O)c4ccc(OC)c(OC)c4)cc13)CCCC2	HCMV inh -99, Marburg entry inh 2.2µM, LASV entry inh inconclusive (no result: HCV inh)
Cc1ccc(NC(=O)c2cc(C(C)(C)C)nn2Cc2ccccc2)cc1	HCMV inh inconclusive, Marburg entry inh inconclusive, LASV entry inh 2.82µM, HCV inh inconclusive
CN(Cc1cnccn1)Cc1nc(Cc2ccccc2Cl)no1	none
CCOC(=O)C1=C(CN2CCN(c3cc(C)ccc3C)CC2)NC(=O)NC1c1ccc(Cl)cc1 (stereo not drawn)	HCMV inh -80.5, Marburg entry inh inconclusive, LASV entry inh inconclusive (no result: HCV inh)
COc1ccc(C2c3[nH]c4ccc(OC)cc4c3CCN2C(=O)Nc2ccccc2)cc1 (stereo not drawn)	HCMV inh -89, LASV entry inh inconclusive, VACV mCherry inh inconclusive (no result: Marburg entry inh, HCV inh)
N/N=C/C(=N\Nc1ccc(Cl)cc1)C(=O)c1ccncc1	Marburg entry inh inconclusive, LASV entry inh inconclusive, VACV mCherry inh inconclusive, HCV inh 22.4µM
O=C(Nc1ccc(Br)cc1)c1cccc(N2C(=O)C3C4CCC(C4)C3C2=O)c1 (stereo not drawn)	HCMV inh -81.3, Marburg entry inh inconclusive, LASV entry inh inconclusive, HCV inh 25.1µM
C[C@]12CCCCC3=CC(=O)C=C[C@@]31OC(=O)CC2	none (no result: Marburg entry inh, LASV entry inh, VACV mCherry inh, HCV inh, Vaccinia Venus)
O=C(Oc1c(Cl)cc(Cl)c2cccnc12)N1CCOCC1	Marburg entry inh inconclusive, LASV entry inh inconclusive (no result: VACV mCherry inh, Vaccinia Venus)
CN(C)S(=O)(=O)c1ccc(NC(=S)NC(=O)Cc2ccccc2)cc1	HCMV inh -63
CC(C)=CCOc1ccc([C@@H]2COc3c(ccc4c3C=CC(C)(C)O4)C2)c(O)c1	HCMV inh inconclusive, HCV inh 4.5µM (no result: Marburg entry inh, LASV entry inh)
CCn1c(O)c(C2=NCCCC2)c2ccccc21	Marburg entry inh inconclusive, HCV inh inconclusive (no result: VACV mCherry inh)
Cc1ccc(C)c(NC(=O)C(=O)NCCCN2CCOCC2)c1	LASV entry inh inconclusive
CCC(C(=O)NCC1CCCO1)N(Cc1ccc(F)cc1)C(=O)CNS(=O)(=O)c1ccccc1 (stereo not drawn)	HCMV inh -70.6
CCCCCn1c(-c2ccco2)nc2nc3ccccc3nc21	Marburg entry inh 11µM (no result: VACV mCherry inh)
CC#CCN1C(=O)N(C)C(c2ccccc2)C(C(=O)OC)=C1C (stereo not drawn)	none (no result: HCMV inh, LASV entry inh, VACV mCherry inh, HCV inh, Vaccinia Venus)
Cc1ccccc1OCc1nc2ccccc2c(=O)n1/N=C/c1cn[nH]c1-c1ccccc1	Marburg entry inh 16µM, LASV entry inh 10µM, VACV mCherry inh inconclusive, HCV inh inconclusive, Vaccinia Venus inconclusive
Cc1ccc(S(=O)(=O)N2CCCOC2CNC(=O)C(=O)NCCc2c[nH]c3ccccc23)cc1 (stereo not drawn)	HCMV inh -64, Marburg entry inh inconclusive, LASV entry inh inconclusive, VACV mCherry inh inconclusive, HCV inh inconclusive, Vaccinia Venus inconclusive
COc1ccc(Nc2c3c(nc4ccc(NC(=O)c5ccc(F)cc5)cc24)CCCC3)cc1OC	Marburg entry inh inconclusive (no result: HCV inh)
CC1CC(C)CN(S(=O)(=O)c2ccc(C(=O)N3CCCC3)cc2)C1 (stereo not drawn)	HCMV inh inconclusive
CCOC(=O)C1=C(CN2CCN(c3ccc(C)cc3C)CC2)NC(=O)NC1c1ccc(OC)cc1 (stereo not drawn)	HCMV inh -81.6, LASV entry inh inconclusive, Vaccinia Venus inconclusive (no result: Marburg entry inh, HCV inh)
Cc1c(Cl)cccc1NC(=O)CCn1cnnn1	none (no result: HCV inh)
COC(=O)C(c1ccccc1)(c1cn(Cc2ccccc2)c2ccccc12)C(Nc1ccccc1)c1ccccc1 (stereo not drawn)	none (no result: Marburg entry inh, LASV entry inh, VACV mCherry inh, HCV inh, Vaccinia Venus)
CCOC(=O)CCc1c(C)c2cc3c(c(C)c2oc1=O)OCN(CCc1ccccc1OC)C3	none (no result: HCV inh)
CCOc1ccc(CCNC(=O)CN2C(=O)COc3ccc(S(=O)(=O)N(CC)CC)cc32)cc1	Marburg entry inh inconclusive (no result: HCV inh)
CCOc1cc(CNC(=O)c2ccc(C)c(NC(=O)c3nsc4ccccc34)c2)ccc1OC	LASV entry inh inconclusive (no result: Marburg entry inh, HCV inh)
Cc1nc2c(c(C)nn2-c2ccccc2)c(C)c1CCC(=O)Nc1ccccc1	none (no result: HCV inh)
O=C(Cc1cccs1)Nc1ccc(C(=O)O)cc1	HCMV inh -77, Marburg entry inh inconclusive (no result: VACV mCherry inh)
O=C(c1ccc([N+](=O)[O-])s1)N1CCN(c2ccccn2)CC1	HCMV inh -61, VACV mCherry inh inconclusive, HCV inh inconclusive, Vaccinia Venus inconclusive
Cc1cccc(C(=O)n2nc(C)c(S(=O)(=O)N3CCOCC3)c2C)c1	none (no result: Marburg entry inh, HCV inh)
Cc1ccc(NC(=O)c2cnn(-c3ccccc3)c2C)cc1	HCV inh inconclusive (no result: Marburg entry inh, LASV entry inh, VACV mCherry inh, Vaccinia Venus)
O=C(NCC1Cc2cc(-c3cncnc3)cc(Cl)c2O1)c1cccc(Cn2cccn2)c1 (stereo not drawn)	none (no result: HCMV inh, Marburg entry inh, LASV entry inh, HCV inh)
Oc1[nH]c2ccccc2c1C1=NCCCC1	HCV inh 35µM (no result: VACV mCherry inh)
O=C(Cn1cc(S(=O)(=O)N2CCN(c3ccccc3F)CC2)c2ccccc2c1=O)Nc1cccc(C(F)(F)F)c1	Marburg entry inh inconclusive (no result: HCV inh)
Cc1ccc(S(=O)(=O)CCC(=O)Nc2nnc(-c3cccs3)o2)cc1	LASV entry inh inconclusive, VACV mCherry inh 10µM, Vaccinia Venus inconclusive
Cn1nc(CC(=O)NCc2ccc(F)cc2)c2ccccc2c1=O	HCMV inh inconclusive, HCV inh 11µM (no result: Marburg entry inh, LASV entry inh)
CCC(C)(C)NC(=O)c1cc([N+](=O)[O-])ccc1N1CCOCC1	none
CN1C(=O)c2ccccc2Sc2ccc(NC(=O)Nc3ccccc3F)cc21	Marburg entry inh inconclusive (no result: HCV inh)
CC1Cc2nc(SCC(=O)c3ccccc3)n(Cc3ccccc3)c(=O)c2S1 (stereo not drawn)	HCV inh 11µM (no result: Marburg entry inh, LASV entry inh)
COc1ccccc1NC(=O)OC[C@@H]1CSCCS(=O)(=O)N1	Marburg entry inh inconclusive (no result: LASV entry inh, VACV mCherry inh, HCV inh, Vaccinia Venus)
COc1ccc(-c2coc3cc4oc(=O)cc(C)c4cc23)cc1F	HCMV inh -63, Marburg entry inh inconclusive, LASV entry inh inconclusive, HCV inh inconclusive (no result: VACV mCherry inh, Vaccinia Venus)
Cc1ccc2oc(=O)cc(CN3CCN(C/C=C/c4ccccc4)CC3)c2c1	HCV inh 10µM
